# According to PubChem BioAssay AID1835 (Johns Hopkins Ion Channel Center, 2009):
# Among all 2,400 compounds or so, about 750 (31%) were called active.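 How the source made its calls: active means median signal gain over dofetilide-blocked control wells reaching their mean plus 3 SD, so readout 1 at least 0; inactive means the rest.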 The list shows a part of the results.
# Biological target: Voltage-gated inwardly rectifying potassium channel KCNH2 (Homo sapiens) (UniProt Q12809)
# Experiment: hERG protection against dofetilide inhibition, confirmation, cell-based, thallium flux, duplicate retest, dofetilide IC70 (AID 1835)
# Conditions: hERG cell line, FluxOR thallium flux, dofetilide-blocked; at 10 µM; stronger effect = higher value
# Sequence of Voltage-gated inwardly rectifying potassium channel KCNH2 (Homo sapiens) (Q12809 whole entry, looked up): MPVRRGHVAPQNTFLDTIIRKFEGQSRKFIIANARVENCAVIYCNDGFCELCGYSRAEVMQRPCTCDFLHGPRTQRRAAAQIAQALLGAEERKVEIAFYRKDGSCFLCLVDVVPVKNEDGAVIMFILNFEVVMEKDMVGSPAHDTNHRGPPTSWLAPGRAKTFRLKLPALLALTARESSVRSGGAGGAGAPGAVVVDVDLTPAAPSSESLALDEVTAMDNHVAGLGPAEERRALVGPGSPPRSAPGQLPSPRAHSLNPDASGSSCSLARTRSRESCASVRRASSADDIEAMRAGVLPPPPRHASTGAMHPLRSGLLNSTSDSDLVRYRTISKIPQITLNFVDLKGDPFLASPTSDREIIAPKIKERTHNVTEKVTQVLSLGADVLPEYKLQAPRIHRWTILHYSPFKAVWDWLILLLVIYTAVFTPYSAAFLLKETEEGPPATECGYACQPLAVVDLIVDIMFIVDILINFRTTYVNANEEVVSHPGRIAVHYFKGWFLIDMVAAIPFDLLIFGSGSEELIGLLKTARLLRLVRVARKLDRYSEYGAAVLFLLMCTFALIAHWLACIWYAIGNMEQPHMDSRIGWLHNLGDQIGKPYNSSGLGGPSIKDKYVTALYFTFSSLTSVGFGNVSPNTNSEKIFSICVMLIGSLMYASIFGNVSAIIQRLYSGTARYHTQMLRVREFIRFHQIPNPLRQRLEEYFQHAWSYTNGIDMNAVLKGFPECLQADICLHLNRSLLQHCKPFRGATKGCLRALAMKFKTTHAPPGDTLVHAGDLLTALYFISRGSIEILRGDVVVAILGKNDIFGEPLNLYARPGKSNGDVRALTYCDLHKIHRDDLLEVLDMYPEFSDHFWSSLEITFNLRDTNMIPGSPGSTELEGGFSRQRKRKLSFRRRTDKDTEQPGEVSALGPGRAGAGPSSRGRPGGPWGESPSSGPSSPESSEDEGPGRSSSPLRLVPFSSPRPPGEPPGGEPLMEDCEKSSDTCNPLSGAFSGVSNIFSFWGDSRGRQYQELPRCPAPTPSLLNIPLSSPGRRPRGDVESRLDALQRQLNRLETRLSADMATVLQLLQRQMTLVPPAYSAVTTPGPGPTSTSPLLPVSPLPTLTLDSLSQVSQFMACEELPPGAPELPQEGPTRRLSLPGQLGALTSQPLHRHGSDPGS
row,SMILES,"activity increase over dofetilide control, less the hit threshold"
1,Cc1cnc(C(=O)Nc2nccs2)cn1,-22% (inactive)
2,COc1ccccc1C(=O)NNC(=O)C(=O)NCc1ccccc1,16% (active)
3,Cn1c(/N=C/c2c(O)ccc3ccccc23)nc2ccccc21,-32% (inactive)
4,Cc1cccc(OCC(=O)NC2CCCc3ccccc32)c1C (stereo not drawn),-11% (inactive)
5,O=C(OCc1ccc(F)cc1)c1cc(S(=O)(=O)N2CCCCC2)ccc1N1CCOCC1,-21% (inactive)
6,Cc1cc(NC(C)C)n2c(nc3ccccc32)c1C#N,-18% (inactive)
7,CCn1ncc(Cl)c1C(=O)NC(=S)Nc1ccccc1Br,46% (active)
8,CCc1nnc(NC(=O)CCC(=O)N2CCN(C3CCCCC3)CC2)s1,-22% (inactive)
9,O=C(NC(=S)Nc1ccccn1)c1cc(-c2ccccc2)nc2ccccc12,1% (active)
10,Cc1c(C(=O)NN2CCN(C)CC2)cccc1[N+](=O)[O-],-16% (inactive)
11,COc1ccc(NS(=O)(=O)c2ccc3ccccc3c2)c2ncccc12,-20% (inactive)
12,Cc1ccccc1-c1nnn(CC(=O)NCc2ccc3c(c2)OCO3)n1,-13% (inactive)
13,O=C(CN1C(=O)c2cccc3cccc1c23)Nc1cccnc1,-17% (inactive)
14,CN(C(=O)c1cnccn1)c1nnc(-c2cnccn2)s1,-15% (inactive)
15,O=C(NC(=S)Nc1ccccc1)c1cc(-c2ccccc2)nc2ccccc12,8% (active)
16,CCC(=O)NC(c1cccs1)c1ccc2cccnc2c1O (stereo not drawn),-8% (inactive)
17,Cc1ccc(/C=N/Nc2ccc(C(=O)O)cc2)o1,1% (active)
18,O=C(CCCOc1ccc(Cl)cc1Cl)Nc1ccccc1C(=O)O,3% (active)
19,O=[N+]([O-])c1ccccc1OCCNCc1ccccc1,9% (active)
20,COc1ccc(-n2c(SCC#N)nnc2-c2cccnc2)cc1,-26% (inactive)
21,Cc1ccc(NS(=O)(=O)c2ccc(NC(=O)c3ccccc3C(=O)O)cc2)cc1C,-5% (inactive)
22,CC12CCC(C/C1=N\N=C1\NC(=O)/C(=C\c3ccc(Cl)cc3)S1)C2(C)C (stereo not drawn),-3% (inactive)
23,CSc1nc2sc3c(c2c(=S)[nH]1)CC(C)(C)OC3,81% (active)
24,Cc1ccc(CNC(=O)c2ccc(CNc3c(N4CCCC4)c(=O)c3=O)cc2)cc1,-7% (inactive)
25,CC(C)(C)n1nnnc1C(c1cc2cc3c(cc2[nH]c1=O)OCCO3)N1CCSCC1 (stereo not drawn),-11% (inactive)
26,CCOc1ccc(NC(=O)c2ccc3c(c2)CCN3S(C)(=O)=O)cc1,-21% (inactive)
27,CC(C)(C)c1ccccc1NC(=S)NC1CCCC1,-7% (inactive)
28,Cc1cc(=O)[nH]c(N/N=C2/CCCC/C2=C\c2ccccc2)n1,-9% (inactive)
